Source: PubChem BioAssay (NCATS)
Records with an inconclusive call do not appear. Entries that show only a call come without a potency. Active and inactive are the calls of the source. Calls follow the shape of the dose curve; as a rule, active = well fitted inhibition curve with a large enough effect; inconclusive = small, poorly fitted or top-dose-only effect; inactive = flat fitted curve, though single readings scatter.

Key:
Test in all cases: qHTS profiling for inhibitors of Plasmodium falciparum proliferation (AID 504749); also: nearly all actives have a fitted effect of over 60% in size
Conditions in all cases: P. falciparum in erythrocytes, SYBR Green DNA, 72 h; series mostly up to 28.7 µM
[1] = test system: CP238
Procedure, shortened: (§1)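 Parasite proliferation within erythrocytes, 72 h exposure. Endpoint: SYBR Green I fluorescence after overnight lysis at room temperature. Controls: 0.29 uM artemisinin, DMSO.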

[2] = test system: CP252
Procedure, shortened: as §1

[3] = test system: CP260
Procedure, shortened: as §1

[4] = test system: CP266
Procedure, shortened: as §1

[5] = test system: CP269
Procedure, shortened: as §1

[6] = test system: CP286
Procedure, shortened: as §1

[7] = test system: CP297
Procedure, shortened: as §1

[8] = test system: CP305
Procedure, shortened: as §1

[9] = test system: DFO2036
Procedure, shortened: as §1

[10] = test system: CP256
Procedure, shortened: as §1

[11] = test system: CP262
Procedure, shortened: as §1

[12] = test system: CP265
Procedure, shortened: as §1

[13] = test system: CP335
Procedure, shortened: as §1

[14] = test system: CP268
Procedure, shortened: as §1

[15] = test system: CP291
Procedure, shortened: as §1

[16] = test system: CP315
Procedure, shortened: as §1

[17] = test system: CP325
Procedure, shortened: as §1

[18] = test system: CP329
Procedure, shortened: as §1

[19] = test system: CP247
Procedure, shortened: as §1

[20] = test system: CP250
Procedure, shortened: as §1
Potency is read from the fitted curve at half-maximal effect.

| Structure (SMILES) | Potency [1] | Potency [2] | Potency [3] | Potency [4] | Potency [5] | Potency [6] | Potency [7] | Potency [8] | Potency [9] | Potency [10] | Potency [11] | Potency [12] | Potency [13] | Potency [14] | Potency [15] | Potency [16] | Potency [17] | Potency [18] | Potency [19] | Potency [20] |
| --- | --- | --- | --- | --- | --- | --- | --- | --- | --- | --- | --- | --- | --- | --- | --- | --- | --- | --- | --- | --- |
| Oc1cc(Cl)ccc1Oc1ccc(Cl)cc1Cl | 10 µM (active) | 7.94 µM (active) | 11.2 µM (active) | inactive | 12 µM (active) | 12.6 µM (active) | 15.1 µM (active) | inactive | 10 µM (active) |  |  |  |  |  |  |  |  |  |  |  |
| CN1C[C@H](CNC(=O)OCc2ccccc2)C[C@@H]2c3cccc4c3c(cn4C)C[C@H]21 | 11.2 µM (active) | 10 µM (active) | 11.2 µM (active) |  |  | 8.91 µM (active) |  |  | 8.91 µM (active) | 6.31 µM (active) | 6.75 µM (active) | 5.62 µM (active) | 6.75 µM (active) |  |  |  |  |  |  |  |
| N[C@@H](Cc1ccc(N(CCCl)CCCl)cc1)C(=O)O |  |  |  | inactive |  |  | inactive | inactive |  | inactive | inactive |  |  | inactive | inactive | inactive | inactive | inactive |  |  |
| O=c1[nH]c2ccccc2n1CCCN1CCC(n2c(=O)[nH]c3cc(Cl)ccc32)CC1 |  |  | 11.2 µM (active) | inactive |  | 11.2 µM (active) | 8.49 µM (active) |  | inactive |  | inactive |  | 10.7 µM (active) |  |  |  | inactive |  |  |  |
| C=C(C)[C@H]1Cc2c(ccc3c2O[C@@H]2COc4cc(OC)c(OC)cc4[C@@H]2C3=O)O1 | inactive | inactive | inactive | inactive |  | inactive | inactive | inactive | inactive | inactive |  | inactive |  | inactive |  | inactive | inactive | inactive | inactive | inactive |
| CC(=O)[C@H]1CC[C@H]2[C@@H]3CC[C@H]4C[C@](C)(O)CC[C@]4(C)[C@H]3CC[C@]12C | inactive | inactive |  | inactive | inactive | inactive | inactive | inactive | inactive | inactive | inactive | inactive | inactive | inactive | inactive | inactive | inactive | inactive | inactive | inactive |
| Cc1ccc(S(=O)(=O)N[C@@H](CCCCN)C(=O)CCl)cc1 |  |  |  | inactive | inactive |  | inactive |  |  | 7.94 µM (active) |  |  |  | inactive |  | inactive |  |  | 5.62 µM (active) | 7.94 µM (active) |
